Most compounds without a hit are left out; they make up all but 1.7% or so of the library.
KCNH2 3.1 inh = qHTS for Inhibitors of KCHN2 3.1: Mutant qHTS; Potassium voltage-gated channel subfamily H member 2, brain isoform KCNH2 3.1 (human); U2OS KCNH2 3.1, thallium flux FluxOr; stronger effect = lower value; activity change, % (tested at about 1.8 µM); 0.95% of 340,000 active;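 active = maximum activity change below -70%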;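 also: thallium influx rate constant from kinetic fluorescence after stimulation buffer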
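We transduce U2OS cells with the mutant 3.1 virus, culture them overnight, load FluxOr with Red40 quencher for 45 min, then add stimulation buffer and read kinetically for 2 min to derive a normalized rate constant.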
TRPML1 inh = qHTS for Inhibitors of the Human Mucolipin Transient Receptor Potential 1 (TRPML1); 0.02% of 390,000 active; TRPML1-inducible cells, Ca2+ dye fluorescence, FDSS; stronger effect = lower value; inhibition of EC80 agonist-evoked calcium signal; AID 624415, 2012; activity change, negative = inhibition, % (concentration not given with the values); in the data active = activity change below about -50%;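 also: stimulus is agonist 54-4 at its EC80 concentration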
Target sequence (Q9GZU1 whole entry, looked up): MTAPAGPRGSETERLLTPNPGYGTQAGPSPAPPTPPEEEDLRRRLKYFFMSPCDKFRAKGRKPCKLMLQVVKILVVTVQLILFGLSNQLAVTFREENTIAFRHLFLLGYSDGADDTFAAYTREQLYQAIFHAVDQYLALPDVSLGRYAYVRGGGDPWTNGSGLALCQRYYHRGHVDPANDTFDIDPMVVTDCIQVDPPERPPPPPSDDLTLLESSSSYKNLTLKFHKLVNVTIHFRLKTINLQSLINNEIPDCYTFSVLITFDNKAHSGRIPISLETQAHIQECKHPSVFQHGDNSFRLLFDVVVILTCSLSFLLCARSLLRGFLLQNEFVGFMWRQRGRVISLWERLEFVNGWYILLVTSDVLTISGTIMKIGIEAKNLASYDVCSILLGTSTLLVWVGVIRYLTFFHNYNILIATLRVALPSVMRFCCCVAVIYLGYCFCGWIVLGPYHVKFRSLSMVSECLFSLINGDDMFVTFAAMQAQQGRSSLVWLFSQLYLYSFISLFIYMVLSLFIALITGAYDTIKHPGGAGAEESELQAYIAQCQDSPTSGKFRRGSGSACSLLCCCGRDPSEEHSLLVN
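Calcium fluorescence in TRPML1-DL cells induced overnight with Tet: a 110 s read after compound pin addition, then a 110 s antagonist read after challenge with 54-4 at 4 uM final (EC80).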
KCNH2 WT inh = qHTS for Inhibitors of KCHN2 3.1: Wildtype qHTS | AID 720551, 2013 | U2OS, BacMam KCNH2, thallium flux FluxOr; stronger effect = lower value | Voltage-gated inwardly rectifying potassium channel KCNH2 (Homo sapiens), Q12809 | activity change, % at 1.84 µM | 0.37% of 340,000 active;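 active = maximum activity change below -70%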
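U2OS cells were transduced with wild-type KCNH2 virus (2.03 x 10^8 / mL) for 4 h at room temperature, then cultured overnight at 37 C. Thallium flux was read with FluxOr dye. Rate constants were normalized to DMSO controls.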
TRHR PAM = qHTS for Small Molecule Agonists and Allosteric Enhancers of Human TRH Receptor: Primary Screen for Enhancers; Thyrotropin-releasing hormone receptor (Homo sapiens), P34981; TRHR cells, fluo-8 calcium fluorescence, EC20 TRH enhancement; enhancement, % at 2 µM; 0.66% of 360,000 active; AID 493056, 2011; in the data active = enhancement above about 30%
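Enhancer read-out: after compound pinning and an initial kinetic agonist-mode read, an EC20 of TRH (10 nM final) was injected and fluo-8 calcium signal (Ex 480/Em 530) followed at 1 s/cycle for 100 cycles in TRHR-expressing cells.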
TRHR agonist = qHTS for Small Molecule Agonists and Allosteric Enhancers of Human TRH Receptor: Primary Screen for Agonists; TRHR cells, calcium flux fluo-8, FDSS agonist mode; activation, % at 2 µM; 0.18% of 360,000 active; AID 493084, 2011; in the data active = activation above about 30%
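TRHR-expressing cells loaded with fluo-8 calcium dye; 23 nL library compound pin-transferred, kinetic FDSS fluorescence (Ex 480/Em 530) recorded about 180 s for agonist-induced calcium release, before a 10 nM TRH EC20 addition for potentiator mode.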
TRPML1 agonist = qHTS for Agonists of the Human Mucolipin Transient Receptor Potential 1 (TRPML1); Mucolipin-1 (Homo sapiens), Q9GZU1; TRPML1-expressing cells, Ca2+ dye fluorescence, FDSS; activation, % (concentration not given with the values); 0.12% of 410,000 active; AID 624414, 2012; in the data active = activation above about 50%
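Tet-induced TRPML1-DL cells, 1,500 per well, cultured overnight, were loaded with a no-wash Ca2+ dye for 45–90 min. Calcium fluorescence was recorded on the FDSS for 110 s after compound addition, before the EC80 agonist (4 uM 54-4) was added.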
A number is an active result; i = inactive; ? = inconclusive; nt = no result given.

SMILES | KCNH2 3.1 inh | TRPML1 inh | KCNH2 WT inh | TRHR PAM | TRHR agonist | TRPML1 agonist
COc1cccc(NC(=O)CNS(=O)(=O)c2ccc(Cl)cc2)c1 | i | i | i | i | i | i
CSc1nnc(N2C(=O)C(O)=C(C(=O)c3ccco3)C2c2ccc(F)cc2)s1 (centres undefined) | i | i | i | i | 36 | i
Cc1ccc(OCCCCN2CCCCC2)cc1 | i | i | i | i | i | i
N#Cc1nc(Nc2ccc(F)cc2)nc(NC2CCCC2)n1 | nt | nt | nt | i | i | nt
CC1(C)CCN2CCC(C)(C)c3c(O)ccc1c32 | i | i | i | i | 34 | ?
CSc1ccc(CN(C)C(=O)c2cccc(S(=O)(=O)N3CCN(Cc4ccccc4)CC3)c2)cc1 | i | i | -122 | i | i | i
Cc1ccc(-c2csc(Nc3ccc(C(=O)O)cc3)[n+]2Cc2ccccc2)cc1 | i | i | i | 33 | i | i
CCCCCNC(=O)c1c[nH]c2ccc(S(=O)(=O)N3CCC(C)CC3)cc2c1=O | nt | -50 | nt | i | i | i
CCc1ccc(N2CC(C(=O)OCC(=O)N(CC)c3c(N)n(Cc4ccccc4)c(=O)[nH]c3=O)CC2=O)cc1 (centres undefined) | i | i | i | nt | nt | i
CC(=O)c1cc2c(cc1C)CCCC2(C)C | i | i | i | nt | nt | i
CC[n+]1ccccc1/C=C/c1ccc(N(C)C)cc1 | i | i | i | i | i | i
O=C(CCCN1C(=O)/C(=C/c2ccccc2)SC1=S)Nc1ccccc1O | i | i | i | i | i | i
COc1ccc(N=Cc2c(OC)ccc3ccccc23)cc1 | i | i | i | nt | nt | i
Cc1ccnc(NS(=O)(=O)c2ccc(NC(=O)c3ccc(Cl)cc3[N+](=O)[O-])cc2)n1 | -133.7 | i | i | i | i | i
C/C(CC(=O)Nc1ccccc1)=N\NC(=O)COc1ccc(C)cc1Br | i | i | i | 34 | i | i
Oc1ccc(C(=Nc2ccccc2)c2ccccc2)c(O)c1 | i | i | i | nt | nt | i
CCCn1c(=O)c(F)cn(Cc2ccc(OC)c([N+](=O)[O-])c2)c1=O | i | i | i | nt | nt | i
COC(=O)c1ccc(NC(=O)C(=O)c2c[nH]c3ccccc23)cc1 | i | i | i | i | i | i
O=C1N=c2ccccc2=C1c1sc(=S)n(CC2CCCO2)c1O (centres undefined) | i | i | i | i | i | i
COc1ccc(C(=O)NCc2csc(C)n2)cc1OC1CCN(C(C)=O)CC1 | i | i | i | nt | nt | i
O=C(CSc1nc2ccccc2c(=O)n1Cc1ccc(F)cc1)NCc1cccs1 | -95 | i | i | i | i | i
COc1ccc(CN2CCN(S(=O)(=O)c3ccc(C)cc3)CC2)cc1OC | i | i | i | nt | nt | i
O=C(c1c(F)c(F)c(F)c(F)c1F)N1CCN(c2cccc(C(F)(F)F)c2)CC1 | i | i | i | 31 | i | i
O=[N+]([O-])c1ccc(N2CCN(Cc3ccccc3)CC2)c(S(=O)(=O)N2CCOCC2)c1 | -73 | i | i | i | i | i
O=C(N/N=C/c1c(O)ccc2ccccc12)c1cccc(C(F)(F)F)c1 | i | i | i | i | 99 | 92
Cc1c(Cl)cccc1NC(=O)c1cc(-c2ccccc2O)n[nH]1 | -103 | i | i | i | i | i
COc1cc2c(cc1OC)C(c1ccc(Br)cc1)CC(=O)N2 (centres undefined) | i | i | -126 | i | i | i

Screening data (PubChem BioAssay)
